B1: PhoQ; a variant is named by its letters at X, in order, P23837 (parent)
chain: MKKLLRLFFPLSLRVRFLLATAAVVLVLSLAYGMVALIGYSVSFDKTTFRLLRGESNLFYTLAKWENNKLHVELPENIDKQSPTMTLIYDENGQLLWAQRDVPWLMKMIQPDWLKSNGFHEIEADVNDTSLLLSGDHSIQQQLQEVREDDDDAEMTHSVAVNVYPATSRMPKLTIVVVDTIPVELKSSYMVWSWFIYVLSANLLLVIPLLWVAAWWSLRPIEALAKEVRELEEHNRELLNPATTRELTSLVRNLNRLLKSERERYDKYRTTLTDLTHSLKTPLXXLQXXLRSLRSEKMSVSDAEPVMLEQISRISQQIGYYLHRASMRGGTLLSRELHPVAPLLDNLTSALNKVYQRKGVNISLDISPEISFVGEQNDFVEVMGNVLDNACKYCLEFVEISARQTDEHLYIVVEDDGPGIPLSKREVIFDRGQRVDTLRPGQGVGLAVAREITEQYEGKIVAGESMLGGARMEVIFGRQHSAPKDE

The full ranking holds about 140,000 sequences; the median of “enrichment ratio after two sorts for PhoP signalling” is about 0, and the highest 2% start at about 11. This excerpt belongs to a sample that is enriched for the highest values. Bounds are passed on as bounds.

In the test the parent is B1. Nature of the test: enrichment ratio after two sorts for PhoP signalling (ratio (wild type AVST 3.29)); higher = more functional. The settings on record: with PhoP (E. coli).
As for HFAL, the enrichment ratio was no more than 0.25.

SCRE: the enrichment ratio was no more than 0.25.

Turning to DVLL, the enrichment ratio is no more than 0.25.

In the case of NASE, the enrichment ratio was no more than 0.25.

For KASE, the enrichment ratio is no more than 0.25.

As to RISE, the enrichment ratio was no more than 0.25.

In the case of QESE, the enrichment ratio was no more than 0.25.

As to TASE, the enrichment ratio was determined as 11.3.

Take AISE: the enrichment ratio worked out at 2.44.

Regarding SESE, the enrichment ratio amounted to 24.9.

Turning to TISE, the enrichment ratio amounted to 24.4.

For SLSE, the enrichment ratio worked out at 1.48.

With DDSE, the enrichment ratio is 1.96.

As for NESE, the enrichment ratio was no more than 0.25.

Consider TESE, for which the enrichment ratio is 20.

Turning to HLPY, the enrichment ratio is no more than 0.25.

Consider MSKE, for which the enrichment ratio was no more than 0.25.

On to YPSK, for which the enrichment ratio is no more than 0.25.

Regarding TVFP, the enrichment ratio was no more than 0.25.

For VDTN, the enrichment ratio is no more than 0.25.

As to SDSE, the enrichment ratio was no more than 0.25.

Turning to SQSE, the enrichment ratio came to 11.4.

With NVSE, the enrichment ratio was no more than 0.25.

In the case of DPSE, the enrichment ratio is no more than 0.25.

Turning to GNSE, the enrichment ratio is no more than 0.25.

As to TVSE, the enrichment ratio is 14.1.

On to SRSE, for which the enrichment ratio was no more than 0.25.

For SISE, the enrichment ratio was determined as 12.6.

For KYSE, the enrichment ratio was no more than 0.25.

As for LNSE, the enrichment ratio is no more than 0.25.

As to SNSE, the enrichment ratio is 16.4.

Turning to SPSE, the enrichment ratio was no more than 0.25.

On to FFRE, for which the enrichment ratio is no more than 0.25.

For the variant EVVH, the enrichment ratio is no more than 0.25.

For the variant TGPK, the enrichment ratio was no more than 0.25.

For the variant GKHW, the enrichment ratio was no more than 0.25.

In the case of FNVA, the enrichment ratio was no more than 0.25.

On to KTII, for which the enrichment ratio is no more than 0.25.

As to TGSE, the enrichment ratio came to 7.38.

In the case of SGSE, the enrichment ratio is 15.4.

With GGSE, the enrichment ratio is no more than 0.25.

As to IEKG, the enrichment ratio is no more than 0.25.

Regarding LARL, the enrichment ratio was no more than 0.25.

For SSPS, the enrichment ratio was no more than 0.25.

With YHLR, the enrichment ratio is no more than 0.25.

As to MSWI, the enrichment ratio came to 14.1.

For MSTA, the enrichment ratio is no more than 0.25.

Turning to MSGM, the enrichment ratio is 6.76.

In the case of MSYK, the enrichment ratio was no more than 0.25.

Regarding MSCI, the enrichment ratio came out at 16.7.

With MSPM, the enrichment ratio is no more than 0.25.

Regarding MSWM, the enrichment ratio is 23.7.

On to MSPI, for which the enrichment ratio is no more than 0.25.

On to MSCA, for which the enrichment ratio was 0.541.

As to MSCS, the enrichment ratio is 0.763.

MSYD: the enrichment ratio was no more than 0.25.

Turning to MSYI, the enrichment ratio amounted to 12.1.

Turning to KTWF, the enrichment ratio was no more than 0.25.

Turning to YIVR, the enrichment ratio was no more than 0.25.

For the variant DSYR, the enrichment ratio is no more than 0.25.

With WDLV, the enrichment ratio was no more than 0.25.

For the variant SPGS, the enrichment ratio was no more than 0.25.

As for AEGC, the enrichment ratio stood at 2.22.

Turning to MSFD, the enrichment ratio was no more than 0.25.

With MSAT, the enrichment ratio turned out to be 7.26.

As to WIAS, the enrichment ratio was no more than 0.25.

In the case of MSQM, the enrichment ratio is no more than 0.25.

For MSFY, the enrichment ratio is 12.3.

With MAFL, the enrichment ratio was 12.9.

Regarding NAFL, the enrichment ratio is 0.25.

Consider KSFY, for which the enrichment ratio was no more than 0.25.

For the variant MSSF, the enrichment ratio came out at 0.41.

Regarding MSSM, the enrichment ratio was 11.9.

For MSAS, the enrichment ratio was found to be 12.6.

For the variant KAFL, the enrichment ratio is no more than 0.25.

As to PAHY, the enrichment ratio was no more than 0.25.

Take AKLK: the enrichment ratio was no more than 0.25.

For the variant MEND, the enrichment ratio is no more than 0.25.

On to PTHW, for which the enrichment ratio is no more than 0.25.

Regarding AVIT, the enrichment ratio came to 1.3.

As to MIMD, the enrichment ratio is no more than 0.25.

For the variant LLDF, the enrichment ratio was no more than 0.25.

As for NAWF, the enrichment ratio is no more than 0.25.

Regarding PFLK, the enrichment ratio was no more than 0.25.

For RPFK, the enrichment ratio was no more than 0.25.

Regarding MSTD, the enrichment ratio was no more than 0.25.

In the case of MSLA, the enrichment ratio was 5.33.

For MSHP, the enrichment ratio is no more than 0.25.

Turning to MSLM, the enrichment ratio was determined as 15.9.

On to MSFC, for which the enrichment ratio stood at 14.1.

In the case of MSFA, the enrichment ratio was 2.31.

For MSGI, the enrichment ratio was 17.5.

On to MSTC, for which the enrichment ratio was 1.5.

Take MSGD: the enrichment ratio was no more than 0.25.

Regarding MSLF, the enrichment ratio is 1.86.

Take MSGR: the enrichment ratio is no more than 0.25.

For MSHQ, the enrichment ratio was found to be 12.

On to IAPP, for which the enrichment ratio is no more than 0.25.

As for NMIK, the enrichment ratio was no more than 0.25.

As for DCGT, the enrichment ratio is no more than 0.25.

On to EMPS, for which the enrichment ratio was no more than 0.25.

For the variant NEEL, the enrichment ratio was no more than 0.25.

As for MHMN, the enrichment ratio was no more than 0.25.

Turning to NGVW, the enrichment ratio is no more than 0.25.

Take MSTI: the enrichment ratio turned out to be 18.2.

As to MSGG, the enrichment ratio was no more than 0.25.

On to MSFL, for which the enrichment ratio turned out to be 13.3.

As to MEFL, the enrichment ratio came out at 8.98.

KSHM: the enrichment ratio was no more than 0.25.

Take MSGA: the enrichment ratio was 0.29.

Take KSFL: the enrichment ratio is no more than 0.25.

Take MSCF: the enrichment ratio is 1.71.

Consider MRHM, for which the enrichment ratio is no more than 0.25.

Take MSHM: the enrichment ratio was determined as 22.

Consider MSLY, for which the enrichment ratio was found to be 0.424.

In the case of MSGQ, the enrichment ratio amounted to 14.3.

In the case of SKYM, the enrichment ratio is no more than 0.25.

CCSC: the enrichment ratio is no more than 0.25.

Take FTRK: the enrichment ratio is no more than 0.25.

Regarding MDDW, the enrichment ratio is no more than 0.25.

For ADPG, the enrichment ratio is no more than 0.25.

For the variant VPPG, the enrichment ratio is no more than 0.25.

LIYG: the enrichment ratio is no more than 0.25.

MSTW: the enrichment ratio was no more than 0.25.

Turning to MSCE, the enrichment ratio was no more than 0.25.

With MSRL, the enrichment ratio was no more than 0.25.

As for MSEL, the enrichment ratio was no more than 0.25.

Take MSWL: the enrichment ratio is 14.4.

As to MSCV, the enrichment ratio came to 15.3.

Turning to GKQS, the enrichment ratio is no more than 0.25.

For SDCI, the enrichment ratio was 4.22.

As to QYNK, the enrichment ratio was no more than 0.25.

For the variant GGPL, the enrichment ratio is no more than 0.25.

For SNVY, the enrichment ratio came to 1.11.

Turning to AAII, the enrichment ratio is 12.4.

As for AKII, the enrichment ratio is 13.6.

Consider KKII, for which the enrichment ratio was no more than 0.25.

In the case of ADII, the enrichment ratio stood at 1.41.

As for NAII, the enrichment ratio was no more than 0.25.

For the variant KAII, the enrichment ratio is no more than 0.25.

As for DMTW, the enrichment ratio was no more than 0.25.

In the case of IQGQ, the enrichment ratio is no more than 0.25.

GIPQ: the enrichment ratio is no more than 0.25.

Take YTSL: the enrichment ratio was no more than 0.25.

Take GTSL: the enrichment ratio came to 9.63.

Turning to CVSL, the enrichment ratio is no more than 0.25.

Consider KQSL, for which the enrichment ratio is no more than 0.25.

On to CTSL, for which the enrichment ratio was 11.6.

As for TTSL, the enrichment ratio came out at 17.6.

Consider TVPF, for which the enrichment ratio was no more than 0.25.

With QVGW, the enrichment ratio was 2.43.

As for EDEG, the enrichment ratio is no more than 0.25.

Regarding FEDM, the enrichment ratio was no more than 0.25.
